According to the supplement of paper PMC3334620:
Over roughly 33,000 sequences, “E-score (-0.5 to 0.5)” has its median near -0.016; the highest 2% begin near 0.32. This is one part of a sample in which the highest values are shown more often than they occur.

biological target: T1, Stp1 (UniProt B3LFK1); experiment: PBM E-score (8-mer binding enrichment) (E-score (-0.5 to 0.5)); higher = stronger / more preferred TF binding; settings: protein concentration: 200 nM; construct: GST-full length
T1 sequence: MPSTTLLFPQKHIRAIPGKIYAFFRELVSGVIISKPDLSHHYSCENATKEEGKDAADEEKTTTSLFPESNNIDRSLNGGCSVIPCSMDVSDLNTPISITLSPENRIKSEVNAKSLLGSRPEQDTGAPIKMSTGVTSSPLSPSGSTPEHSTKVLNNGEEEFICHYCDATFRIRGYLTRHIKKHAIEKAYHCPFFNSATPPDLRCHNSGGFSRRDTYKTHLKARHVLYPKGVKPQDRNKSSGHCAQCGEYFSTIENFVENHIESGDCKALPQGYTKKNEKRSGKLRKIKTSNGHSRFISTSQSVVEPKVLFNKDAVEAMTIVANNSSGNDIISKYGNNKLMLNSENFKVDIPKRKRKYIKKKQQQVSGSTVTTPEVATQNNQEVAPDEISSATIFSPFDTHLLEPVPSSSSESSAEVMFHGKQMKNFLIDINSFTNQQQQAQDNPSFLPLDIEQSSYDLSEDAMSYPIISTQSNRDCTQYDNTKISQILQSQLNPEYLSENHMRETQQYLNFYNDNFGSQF
How it was run: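 For each ungapped eight-base word taken together with its reverse complement, the Universal PBM Analysis Suite assigned an E-score. Binding data came from GST-tagged yeast transcription factors, applied at about 100-200 nM, on universal all-10-mer Agilent arrays made double-stranded by primer extension. Fluorescent anti-GST marked bound protein, and scans were normalised with masliner.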

Row | Sequence | PBM E-score
1 | TAGGTGGA | -0.21
2 | ACCACGGA | -0.0752
3 | AGGCACGA | 0.267
4 | ACCGTACA | 0.117
5 | AAGTCTGG | -0.218
6 | GATCTTCA | -0.025
7 | CGGGCGCC | 0.269
8 | CGGCAAAG | 0.264
9 | GAAGCGCC | 0.337
10 | ATAAGGCC | 0.0529
11 | CCCTGCCG | 0.161
12 | AAGGCAAA | 0.247
13 | GACAACAA | 0.0779
14 | AGCGGGAT | 0.0317
15 | CGGCTCAC | 0.213
16 | CCTGCTTA | -0.0853
17 | TGATTCCA | -0.0134
18 | GGCGGCAC | 0.446
19 | ATATTCGG | 0.0873
20 | AGAGTGTC | 0.0784
21 | ATGGTTGC | -0.177
22 | CAGCGGCG | 0.34
23 | CATGGTTA | 0.105
24 | TCCGAAAA | -0.159
25 | CGGCGTAC | 0.36

Row | Sequence | PBM E-score
26 | CGACGGCC | 0.0289
27 | ACGGCTGG | 0.139
28 | TGCCGCCA | 0.229
29 | CAGGGCAG | -0.114
30 | CCGACTTA | 0.0516
31 | CTCAATTC | 0.0345
32 | ACCGCCAT | 0.0869
33 | AGCTACCG | -0.16
34 | ATGCCGAC | 0.0658
35 | AGGCTATG | -0.196
36 | GAAATTTC | -0.153
37 | GCGATGTA | 0.16
38 | AGTACGGA | 0.154
39 | AACCGTGG | -0.00732
40 | GGGAGCTA | -0.235
41 | GCGCCTCA | 0.401
42 | GAGGCGTA | 0.278
43 | ACGCGGCG | 0.488
44 | AGTGCCTC | 0.347
45 | ATCGAAGA | 0.171
46 | AACAACCA | 0.0647
47 | CCCCGTGA | -0.14
48 | ACAAGTGC | -0.127
49 | AAAGGCAC | 0.392
50 | TCGGCTAA | 0.145

Row | Sequence | PBM E-score
51 | ATTTCGCG | 0.177
52 | GCTACACC | -0.0559
53 | TCCAAGCA | 0.0574
54 | AACTCTAA | -0.00844
55 | AATGCGGT | -0.0107
56 | AAGTCTCG | -0.199
57 | TAGCTGAA | -0.0818
58 | ACTCTGAG | -0.046
59 | ATTATTTA | 0.281
60 | GAGTACTA | 0.051
61 | CAAGGCGC | 0.4
62 | AATGCACT | 0.109
63 | AGCGCGAA | 0.0676
64 | CAGACGCC | 0.114
65 | CACGGCAG | 0.428
66 | CATCGCGG | 0.0513
67 | AGACGCCC | 0.0951
68 | GCGGCCAA | 0.161
69 | AGGCTCAA | 0.0744
70 | GTCGGCAC | 0.172
71 | ATCGGCTA | -0.108
72 | AGGGCGCC | 0.343
73 | ACATGCCC | -0.168
74 | TCATCCGA | 0.0548
75 | GTTCTCAA | 0.2

Row | Sequence | PBM E-score
76 | GTGAGCAC | -0.066
77 | CTGAGGCA | 0.192
78 | GCACGTGC | 0.352
79 | ATACTGGC | -0.284
80 | CCGTGCCG | 0.47
81 | CGCCAACG | 0.0633
82 | ATGCGCCC | 0.158
83 | ACCTGATG | -0.102
84 | CGGGAGAA | -0.111
85 | CGGCCCAC | -0.051
86 | GCCGCGGC | 0.474
87 | GTATACCA | 0.0622
88 | GCCTCACC | 0.327
89 | CCAATAGG | 0.0256
90 | CAAAGCCG | 0.316
91 | GGGCATTA | 0.139
92 | GCGCCGCC | 0.454
93 | CTCTTAGC | 0.0466
94 | ATTTCGCA | 0.111
95 | CGGCGTAG | 0.335
96 | AGTCTCCC | -0.272
97 | GTCGGCAA | 0.0611
98 | CTCGGCAG | 0.117
99 | GTGCCTCA | 0.365
100 | CAAGAGTC | -0.177

Row | Sequence | PBM E-score
101 | AGAGGCGG | 0.061
102 | CCCGCGTA | -0.0603
103 | AGCGGCCA | -0.114
104 | CTGCACGC | -0.0205
105 | GGCGCAAA | 0.406
106 | CCGCACCA | 0.237
107 | ACCCAACT | -0.178
108 | AAAGGCGC | 0.402
109 | CACTCTCG | -0.0668
110 | AACACTTA | 0.0357
111 | CGGCTTGC | 0.37
112 | ACGTGCAG | 0.105
113 | ACCTATGG | -0.0452
114 | CCGGCACC | 0.254
115 | AAGTGCCA | 0.163
116 | ACCGTGTA | 0.0338
117 | CTTCAAGC | 0.0107
118 | CGCCGGCG | 0.312
119 | CCGGCTCA | 0.0597
120 | ATGTTACA | 0.182
121 | CCGGCGAG | 0.0395
122 | AGGCGCTG | 0.311
123 | CAGACGGG | -0.242
124 | TCGAGGCA | 0.195
125 | CAGGGCGC | 0.363

Row | Sequence | PBM E-score
126 | CACCGTTC | 0.0204
127 | AGCGCTGA | -0.0259
128 | CGCCGCCG | 0.402
129 | GCCATTGA | 0.226
130 | AGACGGCG | 0.463
131 | ACTCGGCA | 0.324
132 | CGCCTCAG | 0.289
133 | CAATGCCC | 0.136
134 | AAAACCTA | 0.0597
135 | AGGCAGAG | -0.00743
136 | AGCACGGC | 0.451
137 | AAAAAGGC | 0.249
138 | CCACACTA | 0.127
139 | ATCATAAC | 0.161
140 | ATTCTAAG | 0.126
141 | CGGCGACC | 0.203
142 | CTACGGTA | -0.146
143 | GAAACGGA | 0.132
144 | CGAGCGGC | 0.416
145 | CCCGGCCG | -0.152
146 | GGCGCCAA | 0.379
147 | AACTTCAT | 0.092
148 | ACCGCCGT | 0.449
149 | GGCACGCA | 0.288
150 | CGAACGGA | 0.207

Row | Sequence | PBM E-score
151 | GACGCGCA | -0.105
152 | AAGGCGAC | 0.224
153 | CTAGGTTA | 0.00212
154 | CCCACACC | -0.0557
155 | TAATAGTA | 0.24
156 | TCCGTAGA | 0.0858
157 | ATGCCTCA | 0.279
158 | GAACGTAA | 0.0655
159 | GCCTTTCC | 0.381
160 | ACGCCGTA | 0.471
161 | GATACGGC | 0.463
162 | CATGTAGG | -0.00116
163 | TATCTCCA | 0.103
164 | ATCTGCTC | -0.272
165 | CTGCGCTA | -0.221
166 | CTGCCGTC | 0.299
167 | AAAACGCC | 0.386
168 | ACAACTAT | 0.0651
169 | AACGGCCT | 0.151
170 | AGGCATAC | 0.0863
171 | TGCCTCAA | -0.019
172 | AACACGGG | 0.116
173 | AGCCTCGA | -0.172
174 | ATCACGGG | 0.00016
175 | AGTCTTCC | -0.0735

Row | Sequence | PBM E-score
176 | CAGTGGGG | -0.239
177 | GCTGCTGA | 0.189
178 | ATATGCCG | 0.347
179 | TACGTAAA | 0.189
180 | CGGAGGAA | -0.229
181 | CGGCCAGC | -0.206
182 | CGCGCGGA | 0.256
183 | AGCACAAA | 0.206
184 | AACATTCT | 0.215
185 | TATCGAGA | -0.0215
186 | GTGCGGCA | 0.469
187 | GTTGGCAA | 0.0689
188 | CTTCCCAC | -0.0242
189 | AAACGGCA | 0.467
190 | ATTCGCCC | -0.0713
191 | GAAGTGTC | -0.0596
192 | GCCGTGAC | 0.294
193 | CACGGCTA | 0.415
194 | GAGACGAC | -0.104
195 | AATCTACC | -0.0419
196 | CGCCTCGC | 0.394
197 | CAAAGACG | 0.0347
198 | ATACCACA | 0.0264
199 | CCAGTGAA | -0.0703
200 | ATGCCGCC | 0.386

Row | Sequence | PBM E-score
201 | CATTGCCA | -0.0509
202 | CTTGATAC | 0.113
203 | ACCCGTGG | -0.0825
204 | AATCGCTC | -0.292
205 | AGAACGGG | -0.129
206 | CAAGGCAA | 0.264
207 | AGACCTCG | -0.157
208 | AGCCGTAC | 0.432
209 | ACGCGGTG | 0.0603
210 | ATTGATTG | 0.178
211 | CCAAACGC | 0.0617
212 | CTAAGGGC | -0.224
213 | AATGTGCG | 0.18
214 | CAAGGTTC | -0.124
215 | GCCGCCCC | 0.378
216 | ACGTGCGC | 0.165
217 | ACTTTTGG | -0.0182
218 | CCAGGCGG | -0.0554
219 | ACACCGCG | 0.0308
220 | GTTAAGAA | 0.0825
221 | AGGGAGCA | -0.403
222 | CCCGCCGG | -0.213
223 | ATAGTTTG | 0.121
